Screens (PubChem BioAssay)
Rows were chosen to be rich in hits. Some 2.8% of all compounds tested hit in one or more screens of this group.
MITF act: activators of MITF-driven TRPM1 promoter reporter, primary screen, cell-based, SK-MEL-5, luciferase, single point; activation, % at 12.5 µM; SK-MEL-5 TRPM1-promoter luciferase, 24 h; % of positive control, neutral wells = 0; actives 0.75% (n = 300,000);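 active = mean activation of at least 80% with every replicate also reaching 80%; inconclusive = mean reaches 80% but some replicate falls short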
Wnt bcat act: Wnt/beta-catenin pathway activators, primary screen, cell-based, plate reader, single point; AID 743398, 2014; actives 1.2% (n = 300,000); activation, % at 9.35 µM; Wnt/beta-catenin reporter cell assay, activator; in the data active = activation above about 30%, passing the limit was not always enough; inconclusive = no clear call, values can overlap the other calls
FXN GAA850 act: FXN promoter activators, primary screen, cell-based, luciferase luminescence, HEK293 lucGAA850. actives 0.56% (n = 360,000). HEK293 lucGAA850 FXN promoter luciferase reporter, 24 h; percent of 10 µM SAHA response. activation, % at 6 µM. AID 540364, 2011;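 active = activation above the average of all compounds screened plus 3 SD, cutoff fixed separately per campaign, cut at about 7.5% in these data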
esBAF inh: Bmi1 luciferase reporter increase in mESCs, primary screen, esBAF inhibitor project, mouse ES cells, Bmi1 luciferase knock-in, single point | reporter increase, % at 12.5 µM | 24 h; 100% = twice the neutral-well signal | actives 2% (n = 350,000); in the data active = activation above about 40%; inconclusive = no clear call, values can overlap the other calls;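 also: a rise in the Bmi1 reporter signal indicates esBAF inhibition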
GAA30 FXN cntr: GAA30 FXN promoter activators, confirmation, counter-screen for GAA850 frataxin promoter activator project, cell-based, luminescence, HEK293, lucGAA30, triplicate | shares compounds with FXN GAA850 act | HEK293 lucGAA30 FXN promoter luciferase, 24 h; DMSO = 0%, 5 µM ipriflavone = 100% | activation, % at 6 µM | actives 66% (n = 1,900);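 active = mean activation above the mean of solvent-only control wells plus 3 SD, cut at about 22% in these data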;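 also: counterscreen of GAA850 promoter hits where activity marks nonselective or luminescence artifacts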
FXN GAA850 conf: FXN GAA850 promoter activators in reporter cells, confirmation, cell-based, luminescence, HEK293 lucGAA850, triplicate | shares compounds with FXN GAA850 act | HEK293 lucGAA850 FXN promoter luciferase reporter, 24 h; 100% = activation by SAHA | activation, % at 6 µM | actives 86% (n = 1,900) | AID 588351, 2011;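 active = mean activation above a set limit taken from the primary screen, cut at about 8% in these data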
A number is an active result; i = inactive; ? = inconclusive; nt = no result given.

SMILES	MITF act	Wnt bcat act	FXN GAA850 act	esBAF inh	GAA30 FXN cntr	FXN GAA850 conf
COc1cc(C(O)c2nc(/C=C/c3ccccc3)cs2)ccc1F (configuration not stated)	nt	i	i	i	nt	nt
CC[C@@]12C(=O)N(c3cccc(F)c3)C(=O)N1[C@H](c1ccc(Cl)cc1)[C@@H]1C(=O)N(C3CCCCC3)C(=O)[C@@H]12	i	i	9.0	i	23	15
COC(=O)C1=C(C)N(C)C(=O)NC1c1cc(Cl)c(O)c(OC)c1 (configuration not stated)	i	i	7.8	i	i	12
C=CCN=c1scc(C)n1/N=C/c1ccc(O)c(O)c1	i	i	10	nt	63	28
C[C@H](CO)N1C[C@H](C)[C@H](CN(C)C(=O)Nc2ccccc2)Oc2ccc(NC(=O)Cc3cn(C)c4ccccc34)cc2C1=O	nt	nt	nt	i	nt	nt
Brc1ccccc1OCCCn1cnc2ccccc21	92	i	8.7	48	101	36
C[C@H]1CCCCO[C@H](CN(C)C(=O)c2ccncc2)[C@@H](C)CN([C@@H](C)CO)C(=O)c2cc(NS(=O)(=O)c3ccc(Cl)cc3)ccc2O1	nt	nt	nt	i	nt	nt
C(=N\Nc1nc2ccccc2[nH]1)/c1c[nH]c2ccccc12	123	nt	9.8	nt	129	44
Cc1noc(C)c1S(=O)(=O)N(C)C[C@@H]1Oc2ccc(NC(=O)Nc3ccccc3)cc2CC(=O)N([C@@H](C)CO)C[C@@H]1C	nt	nt	nt	i	nt	nt
CO[C@@H]1CN(C)C(=O)c2ccc(NC(=O)Nc3cccc(Cl)c3)cc2OC[C@@H](C)NC[C@H]1C	nt	nt	nt	i	nt	nt
CN(CC(=O)Nc1ccc(Cl)c(C(F)(F)F)c1)C(=O)CCCNC(=O)c1ccc(Cl)cc1	i	i	15	?	65	26
Cc1noc(C)c1S(=O)(=O)Nc1ccc2c(c1)C(=O)N([C@@H](C)CO)C[C@@H](C)[C@@H](CN(C)C(=O)Nc1ccc(F)cc1)O2	nt	nt	nt	i	nt	nt
CO[C@H]1CN(C)C(=O)c2cc(NS(=O)(=O)c3ccccc3)ccc2OC[C@H](C)N(Cc2cccnc2)C[C@@H]1C	nt	nt	nt	i	nt	nt
O=C(NCc1ccc2c(c1)OCO2)c1nc(S(=O)(=O)Cc2ccccc2F)ncc1Cl	i	i	21.0	i	40.9	64.9
CCCNC(=O)[C@H]1[C@H](CO)[C@H]2Cn3c(ccc(C4=CCCC4)c3=O)[C@@H]1N2C(=O)CC1CC1	nt	nt	nt	i	nt	nt
C[C@H](CO)N1C[C@H](C)[C@H](CN(C)CC2CC2)Oc2ccc(NC(=O)Nc3ccc(F)cc3)cc2CC1=O	nt	nt	nt	i	nt	nt
CCc1nn(C(CC)C(=O)NCCc2ccc(OC)cc2OC)c(=O)c2cc3occc3n12 (configuration not stated)	i	i	10	i	i	9.5
O=C(N/N=C/c1ccc2c(c1)OCO2)c1cccs1	i	i	i	i	nt	nt
COc1ccc(S(=O)(=O)Nc2ccc3c(c2)[C@H]2C[C@@H](CC(=O)O)O[C@H](CO)[C@H]2O3)cc1	nt	nt	nt	i	nt	nt
Cc1ccc(/C=N/Nc2ncnc3nc[nH]c23)cc1	i	47	17	i	123	56
CC(=O)c1ccc(NC(=S)NC(=O)c2c(Cl)c(C)nn2C)cc1	i	nt	8.8	i	23	i
C[C@@H]1CN([C@H](C)CO)C(=O)Cc2cc(NC(=O)C3CCCCC3)ccc2O[C@H]1CN(C)CC1CC1	nt	nt	nt	i	nt	nt
O=C(NC(Cc1nn[nH]n1)C(=O)OCc1ccccc1)OCc1ccccc1 (configuration not stated)	nt	i	i	i	nt	nt
CC(=O)N1[C@H](C(=O)NCCCN(C)C)[C@@H](CO)[C@@H]2Cn3c(ccc(-c4cccc(F)c4)c3=O)[C@@H]21	nt	nt	nt	i	nt	nt
Cc1ccc2c(c1)[C@H]1[C@H](CO2)[C@H](c2ccccc2)[C@]2(C)C(=O)N(Cc3ccccc3)CC(=O)N12	i	i	9.0	i	i	11
SMILES	MITF act	Wnt bcat act	FXN GAA850 act	esBAF inh	GAA30 FXN cntr	FXN GAA850 conf
CCCCC1(Cc2ccc([N+](=O)[O-])cc2)C(=O)N(c2ccccc2)N(c2ccccc2)C1=O	i	i	9.5	i	i	i
Cc1ccc(-n2ncc3c(N4CCCC4)ncnc32)c(C)c1	nt	i	7.6	i	72	24
O=C(Nc1ncc(Cc2ccccc2)s1)c1cccs1	i	nt	i	i	nt	nt
Cc1cccc(/C=C/C(=O)c2ccc([N+](=O)[O-])o2)c1	?	i	11.3	i	i	i
COC(=O)C1=C(C)N=C2SCCC(=O)N2C1/C=C/c1ccccc1 (configuration not stated)	i	nt	8.0	i	i	i
CC(C)C(=O)Nc1ccc2c(c1)C(=O)N(C)[C@H]1CC[C@H](CC(=O)NCc3ccccc3F)O[C@@H]1CO2	nt	nt	nt	i	nt	nt
C[C@H](CO)N1C[C@H](C)[C@H](CN(C)S(=O)(=O)c2ccccc2)Oc2ccc(NC(=O)NC3CCCCC3)cc2CC1=O	i	i	8.5	i	i	9.2
O=C(N/N=C\c1cccc(Cl)c1)c1n[nH]c2c1CCCC2	100	?	10	nt	73	20
C/C=C/CSc1nc2c(c(=O)[nH]c(=O)n2C)n1Cc1ccc(C)cc1	i	i	29	i	i	17
COC(=O)c1ccc(COC(=O)CNC(=O)c2ccco2)cc1	i	i	i	i	nt	nt
CN(C)Cc1ccc(-c2nc3cccc4c3n2CCNC4=O)cc1	i	i	7.8	i	25.3	49.8
Cc1ccc(Nc2nc(CSc3nnc(-c4ccccc4)n3C)cs2)cc1	i	nt	7.6	i	120.2	41.1
FC(F)(F)c1cc(-c2ccccc2)nc(N2CCCCCC2)n1	nt	i	i	i	nt	nt
C/C=C/c1ccc2c(c1)O[C@@H](CN(C)C(=O)Nc1ccccc1)[C@@H](C)CN([C@@H](C)CO)S2(=O)=O	nt	nt	nt	i	nt	nt
O=C1C=CC(O)C2(CO)OC12 (configuration not stated)	nt	i	12	i	i	12
O=C1C=CC(=C(c2ccc(O)cc2)c2ccc(O)cc2)C=C1	i	i	8.6	i	28.7	36.8
COc1ccc(Oc2nccc(OC)c2C#N)cc1	i	i	i	i	nt	nt
CCCc1cn(CC[C@H]2CC[C@@H](NC(=O)Nc3ccccc3F)[C@H](CO)O2)nn1	nt	nt	nt	i	nt	nt
Cc1ccc2c(CN3CCC(C)CC3)cc(=O)oc2c1	i	nt	8.6	59	125	46
O=C(O)C1=C[C@@H](C2CC2)C[C@@H](OCCCCO)O1	i	i	i	i	nt	nt
Cc1ccc(NC(=O)c2sc3ccccc3c2Cl)nc1	i	i	8.4	i	105	16
CC1CN(c2cc(=O)n(-c3ccccc3)c(=O)[nH]2)CC(C)O1 (configuration not stated)	i	i	8.1	i	i	i
